# Experimental data taken from PubChem BioAssay (NCI).
# This is part of a sample that, as a whole, favours compounds with a hit. Of some 83,000 tested, about 20% had one in any assay.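 Cells were grown in 96-well plates and exposed to the test compound at a single concentration for 48 hours; results are reported as percent growth, with values below 10 considered active.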 Values without a mark were called inactive. Calls of active or inactive are those of the source.
# Test system: NCI-H322M lung
# Assay: NCI-60 one-dose screen, 48 h (100 = growth as untreated, 0 = no growth, -100 = all killed)
# Conditions: 10 µM unless noted
row,Structure (SMILES),growth
1,Cc1c(C(=O)NC(Cc2ccccc2)C(O)C(=O)NCc2ccc(F)cc2)[nH]c2ccccc2c1=O (centres undefined),101%
2,Cc1cc(C(=O)c2ccccc2)c(C)c2c1[nH]c1ccc(Cl)cc12,42%
3,COc1ccc(C(=O)/C=C/c2c(C(F)(F)F)nc3sccn23)cc1OC,34.6%
4,O=Cc1c[nH]c2ccc(-c3csc4ccccc34)cc12,83.2%
5,Cc1ccc(/C=C/c2c(C(=O)/C=C/c3ccc(C(F)(F)F)cc3)c(C)nc3ccccc23)cc1,-1.68% (active)
6,N#CC1=C(/N=C/c2ccccc2)Oc2c(ccc3ccccc23)C1c1ccccc1 (centres undefined),45.6%
7,O=C(NCCc1ccc(O)c(O)c1)C12CC3CC(CC(C3)C1)C2,114%
8,Cc1cc(=O)[nH]c(N=Nc2c(O)[nH]c3ccccc23)n1,123%
9,COc1ccc2oc3c(C)c4c(c(C)c3c2c1)C(=O)N(Cc1ccccc1)C4=O,92.4%
10,COc1ccc2[nH]c(O)c(/C=c3/cc4c(c(-c5cc(OC)c(OC)c(OC)c5)n3)=Nc3ccccc3-4)c2c1,92.6%
11,CC(=O)c1nc(Nc2ccc(C)cc2)sc1C,-98.9% (active)
12,COc1ccc(N=C(c2ccccc2)C2C(=O)c3ccccc3C2=O)cc1,105%
13,CCCCc1ccc(Nc2ccc(Nc3ccc(CCCC)cc3S(=O)(=O)O)c3c2C(=O)c2ccccc2C3=O)c(S(=O)(=O)O)c1,96.3%
14,Cc1nn(-c2ccccc2)c2nc3c(c(-c4ccc(Cl)cc4)c12)CNC1(CCSCC1)N3,100%
